# Reference: PubChem BioAssay AID1850 (Southern Research Specialized Biocontainment Screening …, 2009)
# “And” between values parts separate entries of the source, which are not always exact repeats. Equal entries are not always repeated. In all, about 310,000 compounds went through this assay and about 1,000 (0.32%) were called active. Only a sample is shown. Entries with a potency or affinity are not part of this list. Unmarked numbers belong to inactive results. No rule for the calls is given here.
# Assay: PhoP regulon inhibitors, Salmonella typhi PhoP promoter GFP reporter, confirmatory (AID 1850);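 also: 0% = induced wells with vehicle and 100% = uninduced wells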
# Conditions: fluorescence, 4 h, at 50 µM, stronger effect = higher value
row,Structure (SMILES),inhibition
1,CCOc1ccc(-c2noc(CCC(=O)NC3CCCCC3)n2)cc1OC,-7.76%
2,NNc1nc(Nc2ccccc2)nc(Nc2ccccc2)n1,-2.45%
3,COc1cc2nc(Nc3cccc(F)c3)nc(N)c2cc1OC,-16.8%
4,COc1ccc(C)cc1Nc1nc(N)c2ccccc2n1,2.42%
5,Fc1cccc(Nc2nc(Cl)nc(Cl)n2)c1,-6.69%
6,CC(=O)c1ccc(OCC(O)CN2CCN(c3ccc(F)cc3)CC2)cc1 (configuration not stated),9.79%
7,C[C@H]1CN=C(N(C)C)N1CCCC1CCCCC1,-3.79%
8,CCOC(=O)N1CCN(CCC(=O)c2ccc(OC)cc2)CC1,19.1%
9,CCOC(=O)N1CCN(CCC(=O)Nc2ccc(Br)cc2)CC1,-11.9%
10,O=C(CCN1CCOCC1)c1ccc(Cl)cc1,5.47%
11,CCOC(=O)N1CCN(CCC(=O)Nc2cccc(Br)c2)CC1,-10.1% and 1.14%
12,CCOC(=O)n1cc(-c2cnc(CNC(=O)C(C)(c3ccccc3)c3ccccc3)o2)c2ccccc21,-3.78%
13,Cc1ccc(C(=O)NCC(=O)Nc2cccc(C(F)(F)F)c2)cc1,7%
14,CCCN1CCN(CCCNC(=S)Nc2ccc3nc(N4CCN(CC)CC4)cc(C)c3c2)CC1,2.52%
15,Cn1cc(P(=S)(N2CCOCC2)N2CCOCC2)cc1P(=S)(N1CCOCC1)N1CCOCC1,-5.57%
16,CN(C)S(=O)(=O)c1ccc(S(=O)(=O)N(CC(=O)Nc2ccccc2)CC2CCCO2)cc1 (configuration not stated),9.84%
17,CC1CCCN(C(=O)COC(=O)Cc2c(F)cccc2Cl)C1 (configuration not stated),8.14%
18,CN1CCC(=C2c3ccccc3CC(=O)c3sccc32)CC1,-11.1% and 6.89% and 11.9%
19,C[N+]1(C)CCC(=C2c3ccccc3CC(=O)c3sccc32)CC1,-5.91%
20,Clc1ccc2c(c1)CCc1cccnc1C2=C1CCNCC1,9.72%
21,CN1CCC(=C2c3ccccc3CCc3sccc32)CC1,4.53%

row,Structure (SMILES),inhibition
1,COc1ccccc1CNC(=O)c1ccc(N2CCOCC2)c([N+](=O)[O-])c1,3.84%
2,O=C(O)c1ccccc1C(=O)Nc1ccc(Oc2ccc3ccccc3c2)cc1,-5.98%
3,O=S(=O)(Nc1ccc(-n2cnnn2)cc1)c1ccc(F)c(F)c1F,-6.29%
4,COc1ccc2nc(C)cc(NCCN3CCOCC3)c2c1,3.31%
5,Cc1cc(NCCN2CCOCC2)c2ccc3ccccc3c2n1,0.49%
6,CN1CCN(C2=Nc3cc(F)ccc3Cc3ccccc32)CC1,10.2%
7,CN1CCN(c2ccc(F)cc2N)CC1,-23.4%
8,CN1CCN(C2=Cc3ccc(Cl)cc3Sc3ccc(F)cc32)CC1,2.54%
9,CN1CCN(c2nc(-c3ccc(Cl)c(Cl)c3)nc3ccccc23)CC1,-3.79%
10,CN1CCN(C2=Cc3ccccc3Sc3cc(F)c(F)cc32)CC1,56.3%
11,CN1CCN(c2ccc(Cl)cc2N)CC1,5.42%
12,COc1ccc(N(CC(=O)Nc2ccc(C(C)C)cc2)S(=O)(=O)c2c(C)noc2C)cc1,-9.48%
13,COc1ccccc1NC(=O)CSc1nnc(Cc2ccccc2)o1,-0.38%
14,CCC(=O)OC1(Cc2ccc(CC)cc2)CC(C)N(C)CC1C (configuration not stated),-0.84%
15,CCOC(=O)C1(CCOC)CCN(Cc2ccncc2)CC1,-5.83%
16,O=C(Oc1c(CN2CCOCC2)cc(Cl)c2cccnc12)c1ccccc1,9.08%
17,COc1ccc(CN2CCN(C)CC2)cc1OCc1ccccc1,0.01%
18,Oc1c(CN2CCCCC2)cc(COCc2ccccc2)c2cccnc12,-6.03%
19,Oc1c(CN2CCOCC2)cc(-c2ccccc2)cc1CN1CCOCC1,9.41%
20,Cc1cccc(OCC(=O)Nc2nnc(-c3ccco3)s2)c1,5.97%
21,CCOc1ccc2nc(N3CCCC(C(=O)NCCCN4CCCCC4)C3)sc2c1 (configuration not stated),6.31%

row,Structure (SMILES),inhibition
1,CCN(CC(N)=O)S(=O)(=O)c1ccc(Br)cc1,4.08%
2,N=c1n(CCN2CCCC2)c2ccccc2n1CC(O)c1ccc(Cl)c(Cl)c1 (configuration not stated),27.1%
3,N=c1n(CCN2CCCCC2)c2ccccc2n1CC(O)c1cccc(Br)c1 (configuration not stated),2.9%
4,CCCn1c(=N)n(CC(=O)c2ccc(Cl)c(Cl)c2)c2ccccc21,-5.11%
5,N=c1n(CCN2CCOCC2)c2ccccc2n1CC(=O)c1ccc(Cl)c(Cl)c1,20.6%
6,CC1=NN(c2nc(C)cc(C)n2)C(=O)C1CCC(C)C (configuration not stated),2.35%
7,Cc1cc(C)nc(NC(=O)c2cccs2)c1,-2.29%
8,Cc1cccc(NS(=O)(=O)c2c(C)nc3scc(C)n3c2=O)c1,-24.5%
9,COC(=O)C1CSC(C(=O)OC)N1C(=O)CN1CC(C)OC(C)C1 (configuration not stated),-2.04%
10,O=c1[nH]c(=O)n(C2OC(CO)C(O)C2O)cc1Br (configuration not stated),-19.2%
11,O=c1ccn([C@@H]2O[C@H](CO)[C@@H](O)[C@H]2O)c(=O)[nH]1,-0.0767%
12,Cc1cc(C)nc(CCNC(=O)c2cc(COc3c(C)cccc3C)on2)n1,-3.31%
13,CC(C)Oc1ccc(C(=O)NCC(=O)OCC(=O)N(C)Cc2cccs2)cc1,2.06%
14,CCn1c(C)cc(C)c(C#N)c1=O,7.92%
15,Cc1ccc(OCC(O)Cn2c(=N)n(CCN3CCOCC3)c3ccccc32)cc1 (configuration not stated),14%
16,COc1ccc(OCC(O)Cn2c(=N)n(CCN3CCCCC3)c3ccccc32)cc1 (configuration not stated),20.8%
17,CCN(CC)CCn1c(=N)n(CC(O)COc2ccccc2)c2ccccc21 (configuration not stated),15.1%
18,N=c1n(CCN2CCCCC2)c2ccccc2n1CC(O)COc1ccccc1 (configuration not stated),28%
19,CCCn1c(=N)n(CC(O)COc2cccc(C)c2)c2ccccc21 (configuration not stated),3.8%
20,CCCCn1c(=N)n(CC(O)COc2cccc(C)c2)c2ccccc21 (configuration not stated),9.29%
